# Laboratory results as given in PubChem BioAssay AID2634 (National Center for Advancing Translational Sciences (NCATS), 2010).
# Results filed as inconclusive are left out. Values without a mark were called inactive. Active and inactive are the calls of the source.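 The calls were made as follows: active = compounds whose potency, the dose giving half inhibition, is below 20 µM; inconclusive = compounds meeting neither the active nor the inactive rule; inactive = potency over 20 µM or below 50% inhibition when unfitted.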
# Biological target: Integrin alpha-IIb (Homo sapiens) (UniProt P08514)
# Experiment: Platelet Adhesion Secondary Assay for Inhibitors of Platelet Integrin alphallb-beta3
# Conditions: human platelet adhesion to fibrinogen, calcein fluorescence; inhibition: at 30 µM, hits give high values
# Source text: NIH Molecular Libraries Probe Production Network [MLPCN] NIH Chemical Genomics Center [NCGC] MLPCN Grant: 1 R03 MH083257-01 Assay Provider: Barry Coller, Rockefeller University NCGC Assay Overview: The alphaIIbbeta3 receptor plays a vital role in hemostasis and thrombosis, where receptor deficiency causes the hemorrhagic disorder, Glanzmann thrombasthenia, and uncontrolled receptor activation causes thrombosis and blood vessel occlusion. Small molecule inhibitors of alphaIIbbeta3, tirofiban and eptifibatide, have undesirable side effects thought to arise from conformational changes in alphaIIbbeta3. These changes transiently activate the receptor to cause spontaneous platelet aggregation and thrombus formation. […] This secondary assay measures the binding of human plates to fibrinogen, an extracellular matrix protein (Blue et al., 2008). Platelets were loaded with a fluorescent dye, calcein, and added to fibrinogen-coated plates. Following incubation, unbound platelets were removed by washing and bound platelets were detected by measuring fluorescence intensity. Inhibitors of alphaIIbbeta3 block platelet binding to fibrinogen and result in a decrease in fluorescence intensity.
# NCGC Assay Protocol Summary: Human fibrinogen (50 ug/mL) in Tris/saline (100 mM NaCl, 50 mM Tris/HCl, pH 7.4; American Diagnostica, Stamford, CT) was added to black, clear-bottom, untreated polystyrene, nonsterile 384-well microtiter plate wells (Corning no. 3711; Acton, MA) using a peristaltic microplate dispenser (WellMate; Matrix, Hudson, NH). After incubating at 22 C for 1 hour, plates were washed 4 times with Tris/saline using an automated plate washer (ELX405; Bio-Tek, Winooski, VT), and wells were then blocked with HBMT (138 mM NaCl, 12 mM NaHCO3, 10 mM HEPES, 2.7 mM KCl, 0.4 mM NaH2PO4, 0.1% glucose, 0.35% BSA, pH 7.4) for at least 1 hour. After 2 additional washes, 15 uL HBMT was allowed to remain in each well. Compounds were added to the wells with a liquid handling robot (MiniTrak V; PerkinElmer, Wellesley, MA) using a pin tool (VP Scientific, San Diego, CA) that added 0.1 uL compound in DMSO. Fifteen microliters 5E11/L calcein-labeled platelets were then added (2.5E11/L final concentration). After 1 hour of adhesion, wells were washed 4 times with HBMT-CaCl2/MgCl2 and the plates were read by an Envision (Perkin Elmer) to detect calcein fluorescence (490 nm excitation and 515 nm emission). Positive controls consisted of wells containing platelets without compounds. Negative controls were wells containing platelets and known inhibitors of alphaIIbbeta3, including mAbs 7E3 and 10E5, and EDTA. Reference Blue R, Murcia M, Karan C, Jirouskova M, and Coller BS. Application of high-throughput screening to identify a novel alphaIIb-specific small- molecule inhibitor of alphaIIbbeta3-mediated platelet interaction with fibrinogen. Blood. 2008, 111(3):1248-56
# Integrin alpha-IIb (Homo sapiens), sequence (P08514 whole entry, looked up): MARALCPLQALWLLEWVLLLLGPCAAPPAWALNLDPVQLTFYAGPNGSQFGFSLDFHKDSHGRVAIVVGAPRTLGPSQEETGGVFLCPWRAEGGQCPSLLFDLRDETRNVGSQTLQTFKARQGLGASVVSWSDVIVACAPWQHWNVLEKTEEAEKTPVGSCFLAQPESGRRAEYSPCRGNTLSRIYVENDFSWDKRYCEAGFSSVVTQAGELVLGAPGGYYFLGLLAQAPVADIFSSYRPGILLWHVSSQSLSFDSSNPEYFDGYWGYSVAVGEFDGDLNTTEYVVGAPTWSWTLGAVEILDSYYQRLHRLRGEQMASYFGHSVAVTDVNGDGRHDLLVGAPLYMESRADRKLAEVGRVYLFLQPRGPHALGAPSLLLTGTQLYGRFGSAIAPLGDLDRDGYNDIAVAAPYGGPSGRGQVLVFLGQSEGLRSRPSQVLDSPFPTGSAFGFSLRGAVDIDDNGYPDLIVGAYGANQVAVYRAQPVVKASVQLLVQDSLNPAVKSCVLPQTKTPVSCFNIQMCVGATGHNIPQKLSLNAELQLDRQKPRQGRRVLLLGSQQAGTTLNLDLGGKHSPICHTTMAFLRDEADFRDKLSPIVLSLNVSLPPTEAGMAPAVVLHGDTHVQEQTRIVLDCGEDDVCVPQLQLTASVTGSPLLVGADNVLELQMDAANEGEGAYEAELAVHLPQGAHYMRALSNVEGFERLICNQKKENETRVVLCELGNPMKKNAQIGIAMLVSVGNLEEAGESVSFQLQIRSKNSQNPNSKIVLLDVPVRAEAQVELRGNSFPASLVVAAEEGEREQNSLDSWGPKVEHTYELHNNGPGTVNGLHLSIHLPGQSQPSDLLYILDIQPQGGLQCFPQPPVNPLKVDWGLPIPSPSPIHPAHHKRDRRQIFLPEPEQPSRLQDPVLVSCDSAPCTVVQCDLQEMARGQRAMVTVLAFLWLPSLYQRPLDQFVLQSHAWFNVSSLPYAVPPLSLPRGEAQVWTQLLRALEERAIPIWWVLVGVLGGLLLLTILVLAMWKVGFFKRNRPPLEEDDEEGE
Compound,inhibition [%],Potency
COCc1nn2c(=O)cc(N3CCNCC3)nc2s1,18,
CCc1nn2c(=O)cc(NC3CNC3)nc2s1,23,
O=C(O)c1cc(-c2cccc(-c3nn4c(=O)cc(N5CCNCC5)nc4s3)c2)cs1,,2.4 µM (active)
NCC(=O)Nc1cccc(-c2nn3c(=O)cc(N4CCNCC4)nc3s2)c1,,1.1 µM (active)
O=C(O)c1ccc(-c2nn3c(=O)cc(N4CCNCC4)nc3s2)cc1,48,
NC(=O)c1ccc(-c2cccc(-c3nn4c(=O)cc(N5CCNCC5)nc4s3)c2)cc1,,0.855 µM (active)
CNCC(=O)Nc1cccc(-c2nn3c(=O)cc(N4CCNCC4)nc3s2)c1,24,
O=C(Nc1cccc(-c2nn3c(=O)cc(N4CCNCC4)nc3s2)c1)c1ccon1,32,
C[C@H](N)C(=O)Nc1cccc(-c2nn3c(=O)cc(N4CCNCC4)nc3s2)c1,,8.2 µM (active)
Cc1noc(C)c1-c1cccc(-c2nn3c(=O)cc(N4CCNCC4)nc3s2)c1,26,
CCc1nn2c(=O)cc(-c3ccncc3)nc2s1,25,
O=C(O)c1cccc(-c2cccc(-c3nn4c(=O)cc(N5CCNCC5)nc4s3)c2)c1,,0.46 µM (active)
CCc1nn2c(=O)cc(N3C(C)CNCC3C)nc2s1 (stereo not given),27,
CC(C)(C)c1nn2c(=O)cc(N3CCNCC3)nc2s1,21,
Nc1ncc(-c2cccc(-c3nn4c(=O)cc(N5CCNCC5)nc4s3)c2)cn1,,3.5 µM (active)
